# A selection: hits, their analogues and other compounds. The true share with any hit is near 6.5%.
# HT1080 IDH1KD tx: toxicity to HT-1080 IDH1 knockdown cells (counter line); Potency, µM (titrated, usually from 46.1 µM), for inactives: at the highest dose activity, negative = toxicity, most hits filed as cytotoxic; HT-1080 IDH1 knockdown viability, ATP luminescence, 48 h; 2% of 360,000 active; AID 686971;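 further: potency means the concentration at half of the fitted maximal effect; 0% = DMSO wells and -100% = cell-free medium wells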
#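 After a 2 h attachment period, IDH1KD HT-1080 cells took pin-transferred compound for 48 h at 37 °C; ATP-based luminescence after 10 min room-temperature reagent incubation reported viability.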
# HepG2 tox: HepG2 cytotoxicity, counter-screen for TGF-b inhibitors. AID 588856. HepG2 CAGA-GFP viability, ATP luminescence, 18 h. 0.76% of 410,000 active. Potency, µM (doses to about 46.1 µM), for inactives: at the top dose activity change, negative = cytotoxicity, most hits filed as cytotoxic; further: potency means the concentration at half of the fitted maximal effect
#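 CellTiter-Glo luminescence gave cytotoxicity after 18 hours at 37 degrees C. The cells were HepG2 CAGA-GFP in 1% FBS DMEM, stimulated with 500 pg/mL TGF-beta after compound addition. %Activity was normalised to no-cell wells (complete cell-killing) and DMSO (no toxicity), and curves were fitted and classified.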
# HT1080NT lethal: kills 2HG-producing HT-1080-NT fibrosarcoma cells. HT-1080-NT fibrosarcoma viability, CellTiter-Glo ATP luminescence, 48 h. Potency, µM (doses to about 46.1 µM), without a hit: top-dose activity, negative = less viability, most hits filed as cytotoxic. 1.6% of 360,000 active. AID 686970;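 further: NT is the 2HG producing partner of a matched IDH1 knockdown line; potency means the concentration at half of the fitted maximal effect; 0% = DMSO-treated cells and -100% = media-only wells without cells; nearly all actives have a fitted effect of over 55% in size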
#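 Fibrosarcoma NT cells, 750 per well in 5% FBS RPMI, were exposed to compound for 48 hours. Viability: CellTiter-Glo luminescence.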
# TGFb SMAD3 inh: TGF-b pathway inhibition; HepG2 CAGA-GFP TGF-b/SMAD3 reporter, GFP fluorescence, 18 h; TGF-beta stimulated, 500 pg/mL final; Potency, µM (highest dose often 46.1 µM), for the others: at the top dose activity, negative = inhibition, usual class: inhibitors; 1.2% of 410,000 active; further: potency means the concentration at half of the fitted maximal effect; on the % scale 0 is the no-effect control and ±100 the full control effect; nearly all actives have a fitted effect of over 65% in size
#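 Inhibition of TGF-beta-driven CAGA-GFP reporter expression in HEPG2 cells is measured by cellular GFP fluorescence after 18 h stimulation with 500 pg/mL recombinant TGF-beta in 1% FBS medium at 37 degrees C.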
# IL1B secr inh: inhibitors of inflammasome signaling (IL-1 beta secretion) | THP-1 LPS/ATP IL-1B secretion, AlphaLISA, 16 h; stronger effect = lower value | 4.7% of 360,000 active | activity change, % at 57.5 µM; in the data active means activity change below about -50%; inconclusive means mostly about -30% to -49%; further: on the % scale 0 is the no-effect control and ±100 the full control effect
#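 Secreted IL-1B measured by AlphaLISA bead assay after 16 h compound exposure of THP-1 cells; compounds (final up to 57.5 uM) added 1 h before LPS (250 ng/mL) and ATP (1.25 mM) stimulation; lower signal means less secretion.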
# Giardia kill: kills Giardia lamblia; activity change, % at 7.66 µM, hits read low; 0.15% of 340,000 active; Giardia lamblia trophozoite viability; in the data active means activity change below about -80%; inconclusive means between about -30% and that limit;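 further: parasites exposed to compound for two days anaerobically before the ATP read; on the % scale 0 is the no-effect control and ±100 the full control effect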
#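 Giardia lamblia trophozoites (100 cells/well) were incubated with compounds for 48 h at 37 deg C under anaerobic conditions. Viability was read as ATP content by one-step luminescence after 15-30 min at room temperature.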
# An asterisk follows results filed as active; ? = inconclusive; · = no result shown; [ ] = dose if it differs, or a comment. Unless noted, the call rests on the fitted dose curve; in most records, active means well fitted curve in the direction sought with a large enough effect; inconclusive means small, poorly fitted or top-dose-only effect, or another doubt; inactive means no such curve, though single readings can be large; an effect the other way counts as inactive or inconclusive.
SMILES,HT1080 IDH1KD tx,HepG2 tox,HT1080NT lethal,TGFb SMAD3 inh,IL1B secr inh,Giardia kill
CCn1c(=O)c2cc(C(=O)NCCCOC)sc2c2ccccc21,?,4.7%,?,18.2%,-50.1*,-10.2
CNc1nc2[nH]c(=O)c3c(c2s1)OC(N)=C(C#N)C3c1cccc(F)c1 (stereo not drawn),23.5%,-1.3%,8.0%,9.9%,-6.3,-0.8
CCOc1ccc(N(CC(=O)Nc2ccc3c(c2)OCCO3)S(=O)(=O)c2c(C)noc2C)cc1,-9.6%,1.2%,-14.6%,-14.7%,-2.7,5.6
O=C(c1cc(-c2ccc(O)cc2)on1)N1CCN(c2ccccc2)CC1,-4.9%,-23.1%,-20.4%,-3.3%,-54.1*,5.1
O=c1n(Cc2ccccc2)c(O)c2n1Cc1ccccc1N=C2c1ccccc1,0.8%,0.0%,-0.8%,-27.6%,-2.6,·
COc1ccccc1C(=O)Nc1c2c(nn1-c1cccc(C)c1C)CS(=O)(=O)C2,?,-6.5%,-1.2%,-3.4%,10.5,-5.9
Cc1cccc(C)c1-n1nnnc1SCc1nc(N)nc(N(C)C)n1,?,-61.4%,?,5.62µM*,20.8,·
S=c1[nH]nc(-c2ccco2)n1/N=C/C(Cl)=C/c1ccccc1,?,-34.1%,?,?,?,11.4
CC1(Cc2cc(Cl)ccc2C(F)(F)F)C(=O)Nc2ccc(OC(F)(F)F)cc21 (stereo not drawn),20.6µM*,-100.6%,?,?,-13.5,·
C/C=C/c1ccc(OCCOCCOc2cccc3cccnc23)c(OC)c1,-12.7%,-23.8%,-12.4%,-27.0%,0.0,0.1
O=c1c2ccccc2nc(/C=C/c2ccccc2)n1CCCO,-3.5%,-2.4%,-9.8%,-31.2%,-16.6,-3.2
C/C(=N\NC(=O)Cc1ccc(Cl)cc1)c1ccccc1O,5.17µM*,-38.8%,?,?,73.8,6.0
CC1(C)N=C(N)NC(Nc2ccccc2)=N1,?,-16.5%,8.2µM*,9.1%,19.7,22.9
CC(C)n1ncc2c(C(=O)Nc3cccc(C#N)c3)cc(C3CC3)nc21,?,-32.3%,-23.8%,?,-57.6*,8.3
CCCCc1ccc(NC(=O)COc2cccc3c(=O)n(C)ccc23)cc1,·,-51.3%,·,8.91µM*,·,·
COc1cc(NC(=O)c2ccc(Cl)cc2)c(OC)cc1NC(=O)CN1CCCCC1,?,-22.5%,?,4.8%,-83.9*,-6.3
O=C(Nc1ccc(Cl)cc1)C1CCCN(c2ncnc3c2nc2n3CCCCC2)C1 (stereo not drawn),?,-3.2%,?,?,-59.4*,-0.1
O=C(NCCN1CCc2ccccc2C1)Nc1ccc([N+](=O)[O-])cc1,-4.0%,-36.8%,-2.8%,?,1.3,-2.1
COC(=O)C1=C(CCc2ccccc2)NC(=O)NC1c1ccc(Br)cc1 (stereo not drawn),0.9%,24.8%,-0.5%,-22.6%,?,?
CCCCN(C(=O)CCC(=O)Nc1cc(C)on1)C(C(=O)NC1CCCC1)c1ccccc1C (stereo not drawn),-0.6%,-6.9%,7.1%,-16.5%,-3.4,0.9
CCNC(=O)NC(=O)COC(=O)c1ccccc1SCC(=O)NC(=O)NCC,29.1µM*,-81.0%,-7.2%,-9.2%,40.4,-1.5
CCOC(=O)C1(C(N)=O)OC1(c1ccc(Cl)cc1)c1ccccc1Cl (stereo not drawn),0.7%,-19.7%,-1.6%,-2.2%,8.1,-10.5
O=C(CC12CC3CC(CC(C3)C1)C2)N/N=C/c1ccc([N+](=O)[O-])o1,?,-43.2%,?,?,?,-93.7*
CCN1CCN(CC(=O)n2c3c(c4ccccc42)CC(C)CC3)CC1 (stereo not drawn),-0.3%[9.24 µM],-29.8%,?,-6.8%,-12.4,5.2
CC1=NOC(=O)/C1=C\c1ccc(-c2cccc(Cl)c2)o1,18.4µM*,-110.4%,?,?,-100.1*,-8.1
SMILES,HT1080 IDH1KD tx,HepG2 tox,HT1080NT lethal,TGFb SMAD3 inh,IL1B secr inh,Giardia kill
COc1ccc(Cc2nc3c4cnn(-c5ccccc5F)c4ncn3n2)cc1,·,-15.3%,·,·,·,·
CC(O)CNCCNCc1c(OCc2ccccc2)ccc2ccccc12 (stereo not drawn),11.2µM*,-93.1%,17.8µM*,11.2µM*,-86.8*,11.6
Cc1cccn2c(=O)c3cc(C(=O)NCCN4CCOCC4)c(=N)n(CCCN4CCOCC4)c3nc12,0.4%,-2.0%,-5.9%,-12.3%,-24.8,2.2
Cc1ccc(S(=O)(=O)NCC(=O)NCc2ccncc2)cc1,8.8%,-5.9%,8.7%,1.8%,8.2,13.4
CCOC(=O)COc1ccc(Br)cc1/C=C1\SC(N)=NC1=O,0.8%,-30.4%,-2.1%,?,-4.8,22.5
CN(C)CC/C=C1/c2cc(F)ccc2CSc2ccc(F)cc21,-7.3%,-1.2%,-10.4%,12.7%,-14.0,-4.4
CCOc1ccc(CN2CCN(Cc3[nH]c4ccccc4c3C)CC2CCO)cc1 (stereo not drawn),-26.1%,-86.3%,-10.6%,?,-74.3*,4.9
NNC(=O)Nc1cccc(C(F)(F)F)c1,13.5%,2.3%,7.5%,13.6%,16.5,-6.9
COc1ccc(C(=O)c2sc(Nc3ccccc3F)nc2N)cc1,3.4%,4.8%,12.7%,-20.6%,?,13.6
CCOc1ccccc1N(CC(=O)Nc1ccccc1C(=O)NCc1ccco1)S(C)(=O)=O,4.2%,-6.1%,6.4%,3.7%,-4.6,19.9
COc1ccc(-n2c(-c3ccc(Cl)cc3)cc3c2CC(C)(C)CC3=O)c(OC)c1,·,-50.2%,·,17.8µM*,·,·
CCCCC1(C)OC(=O)C(=Cc2c[nH]c3ccccc23)C(=O)O1 (stereo not drawn),5.8%,-7.7%,11.7%,3.4%,-9.4,0.4
Cn1ncc(Cl)c(Oc2ccc(Cl)cc2)c1=O,5.5%,0.6%,6.4%,?,-90.1*,52.9
Cc1c(/C=N/Nc2nc3ccccc3[nH]2)c2ccccc2n1C,?,-32.5%,20.6µM*,?,-99.1*,8.4
O=C(CNC(=S)N(Cc1ccc(F)cc1)C1CCCCC1)NCC1CCCO1 (stereo not drawn),21.9%,1.6%,5.4%,-0.1%,-0.7,24.8
